According to paper PMC11006913:
Numbering of substitutions follows the chain as printed.

Key:
Assay in all cases: PBM; 200 nM protein, PBS
Details in all cases: dsDNA, one strand shown
VENTX [1] = biological target: T1, VENTX (Homo sapiens, UniProt O95231 78-163, R121Q)
T1 sequence: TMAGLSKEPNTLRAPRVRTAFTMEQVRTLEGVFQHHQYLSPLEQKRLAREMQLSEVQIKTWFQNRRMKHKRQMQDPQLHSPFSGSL

VENTX [2] = biological target: T2, VENTX (Homo sapiens, UniProt O95231 78-163)
T2 sequence: T1 sequence with Q44R

VENTX [3] = biological target: T3, VENTX (Homo sapiens, UniProt O95231 78-163, Y115F)
T3 sequence: T1 sequence with Y38F, Q44R

ALX3 [4] = biological target: ALX3 (Homo sapiens, UniProt O95076 139-225, N203Q)
ALX3 [5] = biological target: ALX3 (Homo sapiens, UniProt O95076 139-225)
ALX3 [6] = biological target: ALX3 (Homo sapiens, UniProt O95076 139-225, L168Q)
ALX3 [7] = biological target: ALX3 (Homo sapiens, UniProt O95076 139-225, L168V)
ALX3 [8] = biological target: ALX3 (Homo sapiens, UniProt O95076 139-225, N203S)
ALX1 [9] = biological target: ALX1 (Homo sapiens, UniProt Q15699 118-204, L144V)
ALX1 [10] = biological target: ALX1 (Homo sapiens, UniProt Q15699 118-204, L144R)
ALX1 [11] = biological target: ALX1 (Homo sapiens, UniProt Q15699 118-204)
PAX4 [12] = biological target: T4, PAX4 (Homo sapiens, UniProt O43316 9-242, F177V)
T4 sequence: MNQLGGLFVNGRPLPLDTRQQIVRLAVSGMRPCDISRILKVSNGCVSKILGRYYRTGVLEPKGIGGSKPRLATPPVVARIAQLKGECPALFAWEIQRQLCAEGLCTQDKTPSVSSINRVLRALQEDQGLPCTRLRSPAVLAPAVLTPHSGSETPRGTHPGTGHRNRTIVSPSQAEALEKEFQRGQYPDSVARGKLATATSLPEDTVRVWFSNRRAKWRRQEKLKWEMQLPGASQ

PAX4 [13] = biological target: T5, PAX4 (Homo sapiens, UniProt O43316 9-242, R227W)
T5 sequence: T4 sequence with V169F, R219W

HOXB6 [14] = biological target: HOXB6 (Homo sapiens, UniProt P17509 132-218, K202E)
HOXB6 [15] = biological target: HOXB6 (Homo sapiens, UniProt P17509 132-218)
HOXD13 [16] = biological target: HOXD13 (Homo sapiens, UniProt P35453 263-343)
HOXD13 [17] = biological target: HOXD13 (Homo sapiens, UniProt P35453 263-343, T313A)
VAX1 [18] = biological target: VAX1 (Homo sapiens, UniProt Q5SQQ9 86-172)
VAX1 [19] = biological target: VAX1 (Homo sapiens, UniProt Q5SQQ9 86-172, T142I)
VAX1 [20] = biological target: VAX1 (Homo sapiens, UniProt Q5SQQ9 86-172, K157R)
HOXA2 [21] = biological target: HOXA2 (Homo sapiens, UniProt O43364 129-215, R185T)
HOXA2 [22] = biological target: HOXA2 (Homo sapiens, UniProt O43364 129-215, R185K)
HOXA2 [23] = biological target: HOXA2 (Homo sapiens, UniProt O43364 129-215, Y150S)
HOXA2 [24] = biological target: HOXA2 (Homo sapiens, UniProt O43364 129-215)
HOXA4 = HOXA4 (Homo sapiens, UniProt Q00056 201-287, R217L)
Chain of HOXA4 (Q00056 201-287 R217L): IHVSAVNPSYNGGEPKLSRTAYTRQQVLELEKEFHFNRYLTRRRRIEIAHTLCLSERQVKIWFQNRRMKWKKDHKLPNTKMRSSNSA

Chain of HOXB6 (Homo sapiens, UniProt P17509 132-218, K202E) (P17509 132-218 K202E): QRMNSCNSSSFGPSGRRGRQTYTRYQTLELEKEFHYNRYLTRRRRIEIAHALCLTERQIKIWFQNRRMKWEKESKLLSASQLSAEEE
Chain of VAX1 (Homo sapiens, UniProt Q5SQQ9 86-172, K157R) (Q5SQQ9 86-172 K157R): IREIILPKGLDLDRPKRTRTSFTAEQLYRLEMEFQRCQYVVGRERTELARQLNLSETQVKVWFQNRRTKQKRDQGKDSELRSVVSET
Chain of HOXB6 (Homo sapiens, UniProt P17509 132-218) (P17509 132-218): as the sequence (P17509 132-218 K202E) above, with E71K counted along it
Chain of HOXA2 (Homo sapiens, UniProt O43364 129-215, R185K) (O43364 129-215 R185K): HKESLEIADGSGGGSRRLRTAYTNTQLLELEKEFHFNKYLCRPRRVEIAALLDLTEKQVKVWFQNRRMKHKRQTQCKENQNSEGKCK
Chain of VAX1 (Homo sapiens, UniProt Q5SQQ9 86-172) (Q5SQQ9 86-172): as the sequence (Q5SQQ9 86-172 K157R) above, with R72K counted along it
Chain of VAX1 (Homo sapiens, UniProt Q5SQQ9 86-172, T142I) (Q5SQQ9 86-172 T142I): as the sequence (Q5SQQ9 86-172 K157R) above, with T57I, R72K counted along it
Chain of HOXA2 (Homo sapiens, UniProt O43364 129-215, Y150S) (O43364 129-215 Y150S): as the sequence (O43364 129-215 R185K) above, with Y22S, K57R counted along it
Chain of HOXA2 (Homo sapiens, UniProt O43364 129-215, R185T) (O43364 129-215 R185T): as the sequence (O43364 129-215 R185K) above, with K57T counted along it
Chain of HOXA2 (Homo sapiens, UniProt O43364 129-215) (O43364 129-215): as the sequence (O43364 129-215 R185K) above, with K57R counted along it
Chain of ALX3 (Homo sapiens, UniProt O95076 139-225, N203Q) (O95076 139-225 N203Q): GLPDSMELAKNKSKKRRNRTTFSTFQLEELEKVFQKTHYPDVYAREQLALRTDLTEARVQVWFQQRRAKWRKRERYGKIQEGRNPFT
Chain of ALX3 (Homo sapiens, UniProt O95076 139-225) (O95076 139-225): as the sequence (O95076 139-225 N203Q) above, with Q65N counted along it
Chain of ALX3 (Homo sapiens, UniProt O95076 139-225, N203S) (O95076 139-225 N203S): as the sequence (O95076 139-225 N203Q) above, with Q65S counted along it
Chain of ALX1 (Homo sapiens, UniProt Q15699 118-204, L144V) (Q15699 118-204 L144V): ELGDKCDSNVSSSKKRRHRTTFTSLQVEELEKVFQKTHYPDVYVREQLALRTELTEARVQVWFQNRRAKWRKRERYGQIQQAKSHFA
Chain of ALX3 (Homo sapiens, UniProt O95076 139-225, L168V) (O95076 139-225 L168V): as the sequence (O95076 139-225 N203Q) above, with L30V, Q65N counted along it
Chain of ALX1 (Homo sapiens, UniProt Q15699 118-204) (Q15699 118-204): as the sequence (Q15699 118-204 L144V) above, with V27L counted along it
Chain of HOXD13 (Homo sapiens, UniProt P35453 263-343, T313A) (P35453 263-343 T313A): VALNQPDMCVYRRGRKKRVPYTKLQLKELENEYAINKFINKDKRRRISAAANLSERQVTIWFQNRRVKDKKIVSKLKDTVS
Chain of ALX3 (Homo sapiens, UniProt O95076 139-225, L168Q) (O95076 139-225 L168Q): as the sequence (O95076 139-225 N203Q) above, with L30Q, Q65N counted along it
Chain of ALX1 (Homo sapiens, UniProt Q15699 118-204, L144R) (Q15699 118-204 L144R): as the sequence (Q15699 118-204 L144V) above, with V27R counted along it
Chain of HOXD13 (Homo sapiens, UniProt P35453 263-343) (P35453 263-343): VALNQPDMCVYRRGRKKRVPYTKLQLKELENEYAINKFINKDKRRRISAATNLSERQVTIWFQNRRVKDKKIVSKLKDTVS

Q: Which results are given for CGAGACCG?
A: binding signal (VENTX [1]): 8.25 upbm affinity estimate (log intensity, higher = more binding, comparable within an allelic series); binding signal (VENTX [2]): 8.39 upbm affinity estimate (log intensity, higher = more binding, comparable within an allelic series); binding signal (VENTX [3]): 8.28 upbm affinity estimate (log intensity, higher = more binding, comparable within an allelic series)

Q: CCCGTCCG was tested. Which binding signal (VENTX [1]) did it give?
A: 7.93 upbm affinity estimate (log intensity, higher = more binding, comparable within an allelic series)

Q: What about the binding signal (VENTX [2]) of the same sequence?
A: 7.94 upbm affinity estimate (log intensity, higher = more binding, comparable within an allelic series)

Q: What about the binding signal (VENTX [3]) of the same sequence?
A: 7.87 upbm affinity estimate (log intensity, higher = more binding, comparable within an allelic series)

Q: What about the binding signal (ALX3 [4]) of the same sequence?
A: 7.62 upbm affinity estimate (log intensity, higher = more binding, comparable within an allelic series)

Q: What about the binding signal (ALX3 [5]) of the same sequence?
A: 7.58 upbm affinity estimate (log intensity, higher = more binding, comparable within an allelic series)

Q: What about the binding signal (ALX3 [6]) of the same sequence?
A: 7.67 upbm affinity estimate (log intensity, higher = more binding, comparable within an allelic series)

Q: And the binding signal (ALX3 [7])?
A: 7.65 upbm affinity estimate (log intensity, higher = more binding, comparable within an allelic series)

Q: What about the binding signal (ALX3 [8]) of the same sequence?
A: 7.6 upbm affinity estimate (log intensity, higher = more binding, comparable within an allelic series)

Q: Which results are given for CGTCCTCC?
A: binding signal (VENTX [1]): 8.1 upbm affinity estimate (log intensity, higher = more binding, comparable within an allelic series); binding signal (VENTX [2]): 8.19 upbm affinity estimate (log intensity, higher = more binding, comparable within an allelic series); binding signal (VENTX [3]): 8.16 upbm affinity estimate (log intensity, higher = more binding, comparable within an allelic series); binding signal (ALX1 [9]): 6.55 upbm affinity estimate (log intensity, higher = more binding, comparable within an allelic series); binding signal (ALX1 [10]): 6.64 upbm affinity estimate (log intensity, higher = more binding, comparable within an allelic series); binding signal (ALX1 [11]): 6.6 upbm affinity estimate (log intensity, higher = more binding, comparable within an allelic series)

Q: How did the binding signal (VENTX [1]) turn out when CCCCATTA was run?
A: 11.5 upbm affinity estimate (log intensity, higher = more binding, comparable within an allelic series)

Q: And the binding signal (VENTX [2])?
A: 12.3 upbm affinity estimate (log intensity, higher = more binding, comparable within an allelic series)

Q: What about the binding signal (VENTX [3]) of the same sequence?
A: 11.3 upbm affinity estimate (log intensity, higher = more binding, comparable within an allelic series)

Q: For ACATATTA, which binding signal (VENTX [1]) is on record?
A: 10.6 upbm affinity estimate (log intensity, higher = more binding, comparable within an allelic series)

Q: And the binding signal (VENTX [2])?
A: 11.3 upbm affinity estimate (log intensity, higher = more binding, comparable within an allelic series)

Q: What about the binding signal (VENTX [3]) of the same sequence?
A: 10.4 upbm affinity estimate (log intensity, higher = more binding, comparable within an allelic series)

Q: What about the binding signal (ALX3 [4]) of the same sequence?
A: 8.55 upbm affinity estimate (log intensity, higher = more binding, comparable within an allelic series)

Q: What about the binding signal (PAX4 [12]) of the same sequence?
A: 10.8 upbm affinity estimate (log intensity, higher = more binding, comparable within an allelic series)

Q: And the binding signal (PAX4 [13])?
A: 11 upbm affinity estimate (log intensity, higher = more binding, comparable within an allelic series)

Q: What does the source list for CCGATTAA?
A: binding signal (VENTX [1]): 11.3 upbm affinity estimate (log intensity, higher = more binding, comparable within an allelic series); binding signal (VENTX [2]): 12.5 upbm affinity estimate (log intensity, higher = more binding, comparable within an allelic series); binding signal (VENTX [3]): 11.3 upbm affinity estimate (log intensity, higher = more binding, comparable within an allelic series)

Q: AAATTACC was tested. Which binding signal (VENTX [1]) did it give?
A: 11.1 upbm affinity estimate (log intensity, higher = more binding, comparable within an allelic series)

Q: What about the binding signal (VENTX [2]) of the same sequence?
A: 11.5 upbm affinity estimate (log intensity, higher = more binding, comparable within an allelic series)

Q: And the binding signal (VENTX [3])?
A: 11 upbm affinity estimate (log intensity, higher = more binding, comparable within an allelic series)

Q: What about the binding signal (HOXB6 [14]) of the same sequence?
A: 9.94 upbm affinity estimate (log intensity, higher = more binding, comparable within an allelic series)

Q: What about the binding signal (HOXB6 [15]) of the same sequence?
A: 11.6 upbm affinity estimate (log intensity, higher = more binding, comparable within an allelic series)

Q: Which binding signal (VENTX [1]) does the source give for ACTTATAA here?
A: 9.95 upbm affinity estimate (log intensity, higher = more binding, comparable within an allelic series)

Q: And the binding signal (VENTX [2])?
A: 10.5 upbm affinity estimate (log intensity, higher = more binding, comparable within an allelic series)

Q: What about the binding signal (VENTX [3]) of the same sequence?
A: 10 upbm affinity estimate (log intensity, higher = more binding, comparable within an allelic series)

Q: And the binding signal (HOXD13 [16])?
A: 11.3 upbm affinity estimate (log intensity, higher = more binding, comparable within an allelic series)

Q: What about the binding signal (HOXD13 [17]) of the same sequence?
A: 11 upbm affinity estimate (log intensity, higher = more binding, comparable within an allelic series)

Q: For GCGCGAAC, which binding signal (VENTX [1]) is on record?
A: 8.01 upbm affinity estimate (log intensity, higher = more binding, comparable within an allelic series)

Q: And the binding signal (VENTX [2])?
A: 8 upbm affinity estimate (log intensity, higher = more binding, comparable within an allelic series)

Q: And the binding signal (VENTX [3])?
A: 8.06 upbm affinity estimate (log intensity, higher = more binding, comparable within an allelic series)

Q: And the binding signal (VAX1 [18])?
A: 7.03 upbm affinity estimate (log intensity, higher = more binding, comparable within an allelic series)

Q: And the binding signal (VAX1 [19])?
A: 7.1 upbm affinity estimate (log intensity, higher = more binding, comparable within an allelic series)

Q: What about the binding signal (VAX1 [20]) of the same sequence?
A: 7.1 upbm affinity estimate (log intensity, higher = more binding, comparable within an allelic series)

Q: With CCACGCGC as the sequence, how does the binding signal (VENTX [1]) read?
A: 8.13 upbm affinity estimate (log intensity, higher = more binding, comparable within an allelic series)

Q: And the binding signal (VENTX [2])?
A: 8.26 upbm affinity estimate (log intensity, higher = more binding, comparable within an allelic series)

Q: And the binding signal (VENTX [3])?
A: 8.14 upbm affinity estimate (log intensity, higher = more binding, comparable within an allelic series)

Q: What about the binding signal (HOXB6 [14]) of the same sequence?
A: 9.05 upbm affinity estimate (log intensity, higher = more binding, comparable within an allelic series)

Q: And the binding signal (HOXB6 [15])?
A: 8.96 upbm affinity estimate (log intensity, higher = more binding, comparable within an allelic series)

Q: CACTAATG was tested. Which binding signal (VENTX [1]) did it give?
A: 11.7 upbm affinity estimate (log intensity, higher = more binding, comparable within an allelic series)

Q: What about the binding signal (VENTX [2]) of the same sequence?
A: 12.3 upbm affinity estimate (log intensity, higher = more binding, comparable within an allelic series)

Q: What about the binding signal (VENTX [3]) of the same sequence?
A: 11.6 upbm affinity estimate (log intensity, higher = more binding, comparable within an allelic series)

Q: And the binding signal (HOXA2 [21])?
A: 12.1 upbm affinity estimate (log intensity, higher = more binding, comparable within an allelic series)

Q: What about the binding signal (HOXA2 [22]) of the same sequence?
A: 13.2 upbm affinity estimate (log intensity, higher = more binding, comparable within an allelic series)

Q: And the binding signal (HOXA2 [23])?
A: 10.9 upbm affinity estimate (log intensity, higher = more binding, comparable within an allelic series)

Q: And the binding signal (HOXA2 [24])?
A: 12.1 upbm affinity estimate (log intensity, higher = more binding, comparable within an allelic series)

Q: Which results are given for CCGCTGGC?
A: binding signal (VENTX [1]): 7.68 upbm affinity estimate (log intensity, higher = more binding, comparable within an allelic series); binding signal (VENTX [2]): 7.51 upbm affinity estimate (log intensity, higher = more binding, comparable within an allelic series); binding signal (VENTX [3]): 7.74 upbm affinity estimate (log intensity, higher = more binding, comparable within an allelic series); binding signal (HOXB6 [14]): 8.89 upbm affinity estimate (log intensity, higher = more binding, comparable within an allelic series); binding signal (VAX1 [18]): 6.67 upbm affinity estimate (log intensity, higher = more binding, comparable within an allelic series); binding signal (VAX1 [19]): 7.05 upbm affinity estimate (log intensity, higher = more binding, comparable within an allelic series); binding signal (VAX1 [20]): 6.73 upbm affinity estimate (log intensity, higher = more binding, comparable within an allelic series); binding signal (HOXB6 [15]): 8.76 upbm affinity estimate (log intensity, higher = more binding, comparable within an allelic series)

Q: What does the source list for CCATTAGC?
A: binding signal (VENTX [1]): 12.2 upbm affinity estimate (log intensity, higher = more binding, comparable within an allelic series); binding signal (VENTX [2]): 12.9 upbm affinity estimate (log intensity, higher = more binding, comparable within an allelic series); binding signal (VENTX [3]): 11.9 upbm affinity estimate (log intensity, higher = more binding, comparable within an allelic series); binding signal (HOXA2 [21]): 12.3 upbm affinity estimate (log intensity, higher = more binding, comparable within an allelic series); binding signal (HOXA4): 11.4 upbm affinity estimate (log intensity, higher = more binding, comparable within an allelic series); binding signal (HOXA2 [22]): 13.1 upbm affinity estimate (log intensity, higher = more binding, comparable within an allelic series); binding signal (HOXA2 [23]): 10.6 upbm affinity estimate (log intensity, higher = more binding, comparable within an allelic series); binding signal (HOXA2 [24]): 12 upbm affinity estimate (log intensity, higher = more binding, comparable within an allelic series); binding signal (VAX1 [20]): 12.4 upbm affinity estimate (log intensity, higher = more binding, comparable within an allelic series)
